Consider seven compounds from PubChem BioAssay (Tox21).

Several values for one entry are separate records, joined by “and”; a condition that tells them apart may be missing. Equal entries are not always repeated. Unmarked numbers belong to inactive results. Records with an inconclusive call do not appear. Activity calls are given as the source filed them. Unless noted, the call rests on the fitted dose curve; in most records, active means well fitted curve in the direction sought with a large enough effect in the repeat runs; inconclusive means weak or mixed curves; inactive means no such curve, though single readings can be large; an effect the other way counts as inactive or inconclusive.

Assay [1] is described as follows: qHTS assay to identify small molecule antagonists of the estrogen related receptor (ERR) signaling pathway from Tox21 library - cell viability counter screen (AID 1224834). Further: nearly all actives have a fitted effect of over 30% in size. An outline of the steps: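 ERR reporter cells, 2,000 per well, rested 6 h, then exposed to compound in DMSO for 17.5 hours at 37 C. Viability read as fluorescence after 30 min with CellTiter-Fluor.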

Assay [2] deals with Luciferin 4-monooxygenase (Photinus pyralis) (UniProt P08659). Briefly: qHTS assay to identify small molecule inhibitors of firefly luciferase (AID 1224835). Further: nearly all actives have a fitted effect of over 25% in size. Further: potency means the concentration at half of the fitted maximal effect. The essentials: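 Biochemical qHTS: compounds run as interplate titrations against purified firefly enzyme, with D-luciferin and ATP each at its KM concentration. Light output recorded by CCD imaging.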
Chain of Luciferin 4-monooxygenase (Photinus pyralis) (P08659 whole entry, looked up): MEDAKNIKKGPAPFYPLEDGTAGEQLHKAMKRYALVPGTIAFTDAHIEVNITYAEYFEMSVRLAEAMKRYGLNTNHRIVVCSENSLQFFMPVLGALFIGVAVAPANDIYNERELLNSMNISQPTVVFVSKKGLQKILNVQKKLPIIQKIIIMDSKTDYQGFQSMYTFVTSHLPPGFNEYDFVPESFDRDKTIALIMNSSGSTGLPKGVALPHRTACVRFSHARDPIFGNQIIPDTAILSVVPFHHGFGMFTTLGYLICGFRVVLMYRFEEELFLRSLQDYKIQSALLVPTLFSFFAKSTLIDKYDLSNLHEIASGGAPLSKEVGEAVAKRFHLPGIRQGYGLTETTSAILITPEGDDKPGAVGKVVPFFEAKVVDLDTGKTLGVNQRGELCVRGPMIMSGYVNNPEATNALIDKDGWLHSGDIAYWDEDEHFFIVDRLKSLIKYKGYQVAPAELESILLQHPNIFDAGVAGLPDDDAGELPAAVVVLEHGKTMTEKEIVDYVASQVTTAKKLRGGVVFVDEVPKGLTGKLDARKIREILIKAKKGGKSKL
A short description of assay [3]: qHTS assay to identify small molecule agonists of the constitutive androstane receptor (CAR) signaling pathway - cell viability counter screen (AID 1224836). Further: nearly all actives have a fitted effect of over 45% in size. An outline of the steps:
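Using CellTiter-Fluor, viability of HepG2 cells harbouring hCAR and CYP2B6-2.2kb was measured following 23 h incubation with a 15-concentration compound series plus PK11195 (0.75 uM final).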

A short description of assay [4]: qHTS assay to identify small molecule antagonists of the constitutive androstane receptor (CAR) signaling pathway - cell viability counter screen (AID 1224837). Further: nearly all actives have a fitted effect of over 45% in size. An outline of the steps:
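HepG2 cells stably carrying hCAR and CYP2B6-2.2kb reporter, stimulated with 50 nM CITCO and compounds at 15 concentrations for 23 h at 37 C. Viability measured by CellTiter-Fluor fluorescence.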

Assay [5] can be described thus: qHTS assay to identify small molecule antagonists of the estrogen related receptor signaling pathway with the pleiotropic PPARgamma coactivator (PGC) from Tox21 10K library - cell viability counter screen (AID 1224840; active means well fitted cell-killing curve with a large enough effect in the repeat runs, not every such curve was filed as active; further: nearly all actives have a fitted effect of over 40% in size). An outline of the steps:
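PGC/ERR cells (2,000/well) plated 6 h, then compound-treated for 17.5 h at 37 C. Viability measured by CellTiter-Fluor fluorescence after 30 min at 37 C, multiplexed with the pathway assay.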

A short description of assay [6]: qHTS assay to identify small molecule antagonists of the estrogen related receptor signaling pathway with the pleiotropic PPARgamma coactivator (PGC) from Tox21 10K library (AID 1224841; call rule not given here; further: actives are mostly falling curves and most rising ones were filed inactive; nearly all actives have a fitted effect of over 50% in size). The essentials:
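PGC/ERR cell line, 2,000 cells/well, pre-incubated 6 hours at 37 C, then exposed to compounds for 18 hours at 37 C; luciferase read with One-Glo luminescence after 30 min at room temperature.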

Assay [7] is described as follows: qHTS assay to identify small molecule agonists of the estrogen related receptor signaling pathway with the pleiotropic PPARgamma coactivator (PGC) from Tox21 10K library (AID 1224842). Further: nearly all actives have a fitted effect of over 15% in size. An outline of the steps:
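PGC/ERR reporter cell line, 2,000 cells per well, incubated 6 h at 37 C before 23 nL compound in DMSO was added. After 18 h at 37 C, One-Glo luminescence read following 30 min at room temperature.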

In assay [8] the target is Thyrotropin receptor (Homo sapiens) (UniProt P16473). Briefly: qHTS assay to identify small molecule agonists of the thyroid stimulating hormone receptor (TSHR) signaling pathway (AID 1224843; calls by dose curve; further: nearly all actives have a fitted effect of over 45% in size). An outline of the steps: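 Steps: seed 800 TSHR-HEK293 cells per well; add test compound and hold 30 min at ambient temperature; dispense cAMP-d2 then anti-cAMP cryptate; incubate 1 h at ambient; measure fluorescence intensity.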
Chain of Thyrotropin receptor (Homo sapiens) (P16473 whole entry, looked up): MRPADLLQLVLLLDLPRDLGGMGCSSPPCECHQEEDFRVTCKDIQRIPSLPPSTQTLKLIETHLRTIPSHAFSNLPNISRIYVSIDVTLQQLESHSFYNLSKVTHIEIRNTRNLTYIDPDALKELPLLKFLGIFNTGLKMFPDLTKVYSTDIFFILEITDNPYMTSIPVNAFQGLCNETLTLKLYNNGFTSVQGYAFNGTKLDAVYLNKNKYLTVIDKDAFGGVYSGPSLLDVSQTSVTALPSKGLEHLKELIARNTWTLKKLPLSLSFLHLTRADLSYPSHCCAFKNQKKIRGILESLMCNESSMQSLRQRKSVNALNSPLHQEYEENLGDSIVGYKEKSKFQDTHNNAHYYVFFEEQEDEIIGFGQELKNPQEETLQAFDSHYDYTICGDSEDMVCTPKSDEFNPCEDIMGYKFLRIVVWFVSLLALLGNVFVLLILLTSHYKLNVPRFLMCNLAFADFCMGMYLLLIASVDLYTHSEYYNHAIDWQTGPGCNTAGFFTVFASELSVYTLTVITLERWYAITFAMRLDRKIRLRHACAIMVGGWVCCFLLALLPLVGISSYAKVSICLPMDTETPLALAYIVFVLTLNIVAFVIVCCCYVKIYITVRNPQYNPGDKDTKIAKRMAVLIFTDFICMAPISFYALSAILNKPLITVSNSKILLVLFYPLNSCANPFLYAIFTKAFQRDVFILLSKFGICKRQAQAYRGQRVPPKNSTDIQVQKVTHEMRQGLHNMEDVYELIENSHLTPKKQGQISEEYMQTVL

Assay [9] in a line: qHTS assay to identify small molecule agonists of the hypoxia (HIF-1) signaling pathway - cell viability counter screen (AID 1224844; calls by dose curve; further: nearly all actives have a fitted effect of over 50% in size). An outline of the steps:
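HRE-bla ME-180 cells, 2,000/well in 0.5% dialyzed FBS medium, treated 17 h at 37C with compounds. Viability read in the same wells as the bla reporter, by CellTiter-Glo luminescence after 30 min at room temperature.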

The nature of assay [10]: qHTS assay to identify small molecule agonists of H2AX (AID 1224845; active means well fitted activation curve with a large enough effect in the signal ratio in the repeat runs, not every such curve was filed as active; the % refers to the signal ratio). An outline of the steps:
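Wild-type CHO-K1 cells, plated overnight, exposed 3hr at 37C to 15 concentrations (0.76% DMSO final). Lysed, then HTRF anti-pH2AX (S139) cryptate and anti-H2AX-d2 antibodies, 24 hr room temperature; 665/620 nm emission read.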

Assay [11] can be described thus: qHTS assay to identify small molecule agonists of the hypoxia (HIF-1) signaling pathway (AID 1224846; active means well fitted activation curve with a large enough effect in the signal ratio in the repeat runs, not every such curve was filed as active; the % refers to the signal ratio). An outline of the steps:
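HRE-bla ME-180 beta-lactamase reporter cells in medium with 0.5% dialyzed FBS, pre-incubated 5 h then exposed to compounds 17 h at 37C, 5% CO2; reporter induction read with CCF4-AM FRET substrate.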

A short description of assay [12]: qHTS assay to identify small molecule agonists of H2AX - cell viability counter screen (AID 1224847; calls by dose curve; further: top concentration of the series differs between compounds; nearly all actives have a fitted effect of over 30% in size). An outline of the steps: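 Quantitative HTS viability measurement: CHO-K1 wild-type cells in serum (10% FBS) medium, short 3 hr drug exposure at 37C with 0.76% DMSO, CellTiter-Glo luminescent detection.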
Assay [13] is described as follows: qHTS assay to identify small molecule antagonists of the estrogen related receptor (ERR) signaling pathway from Tox21 library (AID 1224848). Further: nearly all actives have a fitted effect of over 50% in size. The essentials: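 Luminescent reporter read-out (ONE-Glo) from NTP's ERR cell line after 18 h treatment at 37 C with DMSO-dissolved Tox21 compounds; cells pre-plated 6 h beforehand at 2,000 per well.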
The nature of assay [14]: qHTS assay to identify small molecule agonists of the estrogen related receptor (ERR) signaling pathway from Tox21 library (AID 1224849; calls by dose curve; further: nearly all actives have a fitted effect of over 15% in size). Conditions: ERR reporter cell line, ONE-Glo luciferase, 18 h; at 92.4 µM (top of the series). An outline of the steps:
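ERR reporter cells (NTP line) pre-incubated 6 hours at 37 C, then exposed to compounds for 18 hours at 37 C. ONE-Glo luciferase luminescence was read after 30 minutes at room temperature.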

Assay [15] in a line: qHTS RealTime-Glo MT Cell Viability Assay in HepG2 cells - 24 hour (AID 1224867). Further: nearly all actives have a fitted effect of over 50% in size. An outline of the steps: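 Viability was tracked continuously by NanoLuc luminescence from prosubstrate reduced by living HepG2 cells, at successive time points over 40 h of compound exposure. Cells with reagent were preincubated 5 h at 37 °C before compound addition.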
Assay [16] in a line: qHTS RealTime-Glo MT Cell Viability Assay in HEK293 cells - 32 hour (AID 1224868). An outline of the steps: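 Viability tracked continuously by luminescence as live cells reduce a prosubstrate for NanoLuc; HEK293 cells preincubated 5 h, compound-treated at 37 C, and read at 0, 8, 16, 24, 32 and 40 h.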
A short description of assay [17]: A CellTox Green Cytotoxicity Assay to monitor cytotoxicity in HEK293 cells - 0 hour (AID 1224869). Further: nearly all actives have a fitted effect of over 50% in size. An outline of the steps:
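HEK293 cells, 600/well, were preincubated 5 hours and then exposed to compounds at 37 C for up to 40 hours. A cell-impermeant cyanine dye staining dead-cell DNA was read by fluorescence at 0, 8, 16, 24, 32 and 40 h time points.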

Assay [18] addresses Nuclear receptor subfamily 1 group I member 3 (Homo sapiens) (UniProt Q14994). Briefly: qHTS assay to identify small molecule antagonists of the constitutive androstane receptor (CAR) signaling pathway (AID 1224838). Further: nearly all actives have a fitted effect of over 40% in size. The essentials:
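HepG2 cells stably carrying hCAR and a CYP2B6-2.2kb luciferase reporter, seeded 4 hrs before compound (15 concentrations). Stimulated with 50 nM CITCO for 24 hr at 37 C. ONE-Glo luminescence read after 30 min at room temperature.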

The target is the same in assay [19]. Briefly: qHTS assay to identify small molecule agonists of the constitutive androstane receptor (CAR) signaling pathway (AID 1224839). Further: nearly all actives have a fitted effect of over 15% in size. Further: potency means the concentration at half of the fitted maximal effect. The essentials:
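Double-stable HepG2 cells (hCAR, CYP2B6-2.2kb) seeded 4 h before compound addition. Exposure 24 h with 0.75 uM PK11195 final. Luciferase detected by ONE-Glo.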
On the % scale 0 is the no-effect control and ±100 the full control effect.

Chain of Nuclear receptor subfamily 1 group I member 3 (Homo sapiens) (Q14994 whole entry, looked up): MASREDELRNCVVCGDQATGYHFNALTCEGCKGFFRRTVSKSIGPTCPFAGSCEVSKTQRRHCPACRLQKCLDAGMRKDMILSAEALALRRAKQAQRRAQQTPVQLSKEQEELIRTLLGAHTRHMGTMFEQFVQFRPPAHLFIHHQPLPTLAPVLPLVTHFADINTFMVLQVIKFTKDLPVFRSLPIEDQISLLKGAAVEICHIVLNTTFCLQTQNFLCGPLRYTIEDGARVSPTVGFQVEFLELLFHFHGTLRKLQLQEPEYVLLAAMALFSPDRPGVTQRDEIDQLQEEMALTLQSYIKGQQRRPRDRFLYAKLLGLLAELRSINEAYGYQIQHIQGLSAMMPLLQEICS

As to `CC(C)c1ccc(CO)cc1`, the Potency entry in assay [1], in assay [2], in assay [3], in assay [4], in assay [5] and in assay [6] was “inactive” in each case. The Potency entry in [7], in assay [8], in assay [9], in assay [10], in assay [12] and in assay [13] was “inactive” in each case. Also, the Potency result in [15], in [16] and in assay [17] was “inactive” in each case. Further, the result in assay [11] was inactive. For the same compound, in assay [14], the activity change, positive = activation was 2.78% and -0.788%.

Regarding `C=CCc1ccc2c(c1)OCO2`, the Potency entry in assay [1], in assay [2], in assay [3], in assay [4], in assay [18] and in assay [19] was “inactive” throughout. Besides, the Potency result in assay [5], in [8], in assay [9], in assay [10], in assay [12] and in assay [15] was “inactive” each time. Further, the Potency result in assay [16] and in assay [17] was “inactive” in each case. Moreover, the result in [11] was inactive.

For the compound `c1ccc(P(c2ccccc2)c2ccccc2)cc1`, the Potency entry in [1], in assay [2], in assay [3], in assay [4], in assay [18] and in assay [5] was “inactive” in each case. In addition, the Potency entry in [8], in assay [12], in assay [15], in [16] and in assay [17] was “inactive” in each case. In addition, the compound was classed as inactive in assay [11].

In the case of `OCC(O)CO`, the Potency result in assay [1], in [2], in assay [3], in assay [4], in assay [5] and in assay [6] was “inactive” in each case. Further, the Potency result in assay [7], in assay [8], in assay [9], in assay [12], in [13] and in assay [15] was “inactive” throughout. The Potency entry in [16] and in assay [17] was “inactive” each time. The compound was called inactive in assay [11]. Moreover, the activity change, positive = activation in assay [14] was 2.36% and 0.0013%.

`c1ccc(NNc2ccccc2)cc1`: the Potency result in [1], in assay [3], in assay [4], in [5], in [6] and in assay [7] was “inactive” each time. The Potency result in [8], in assay [9], in assay [10], in assay [12], in assay [13] and in assay [15] was “inactive” each time. Besides, the Potency result in [16] and in [17] was “inactive” throughout. Further, the Potency in [2] was 25.4 µM (active) and 17.8 µM (active). The compound was called inactive in assay [11]. Besides, in assay [14], the activity change, positive = activation was 2.54% and 6.77%.

`CCCCC(CC)COC(=O)c1ccc(C(=O)OCC(CC)CCCC)c(C(=O)OCC(CC)CCCC)c1` (stereo not given): the Potency result in assay [1], in assay [2], in [3], in assay [4], in assay [18] and in assay [19] was “inactive” each time. Besides, the Potency entry in assay [5], in assay [8], in assay [9], in assay [12], in assay [15] and in [16] was “inactive” each time. In assay [17], the Potency entry is “inactive”. Moreover, the result in assay [11] was inactive.

`CCCCNC(=O)n1c(NC(=O)OC)nc2ccccc21`: the Potency entry in assay [1], in assay [3], in assay [4], in [18], in assay [5] and in assay [8] was “inactive” each time. Besides, the Potency result in assay [9], in [10], in assay [12], in assay [15] and in assay [17] was “inactive” throughout. In addition, the values for the Potency in [2] and in assay [19] were 63 µM (active) and 54.2 µM (active), respectively. Further, in assay [11], the compound was classed as inactive.
